In the library only some 2.7% were active in any assay of this set; here they are far more common.
ATG4B inhibitor: blocks human ATG4B protease cleavage of LC3 substrate. 340,000 compounds, 0.51% hits. AID 504462. ATG4B cleavage of LC3-PLA2, NBD-HPC fluorescence, 1 h. inhibition, % at 8.33 µM; in the data active means inhibition above about 40%
SKN-1 block: C. elegans SKN-1 inhibition | inhibition, % at 21.8 µM | C. elegans VP596 Pgst-4::GFP/RFP ratio, acrylamide-induced, 24 h | 360,000 compounds, 0.49% hits;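 active means interference check ratio from 0.5 to 1.5 plus GFP to RFP signal ratio inhibition reaching or exceeding a fixed threshold, cut at about 30% in these data, passing the limit was not always enough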
CendR NRP1 mod: alters CendR peptide binding to human NRP-1; O14786; FAM-RPARPAR peptide binding to NRP-1, fluorescence polarization; inhibition, % at 25 µM; 360,000 compounds, 0.85% hits;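 active means inhibition or corrected inhibition above about 18%, plus a signal ratio from 0.5 to 1.5, limit read from the data, passing the limit was not always enough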
Target sequence (O14786 whole entry, looked up): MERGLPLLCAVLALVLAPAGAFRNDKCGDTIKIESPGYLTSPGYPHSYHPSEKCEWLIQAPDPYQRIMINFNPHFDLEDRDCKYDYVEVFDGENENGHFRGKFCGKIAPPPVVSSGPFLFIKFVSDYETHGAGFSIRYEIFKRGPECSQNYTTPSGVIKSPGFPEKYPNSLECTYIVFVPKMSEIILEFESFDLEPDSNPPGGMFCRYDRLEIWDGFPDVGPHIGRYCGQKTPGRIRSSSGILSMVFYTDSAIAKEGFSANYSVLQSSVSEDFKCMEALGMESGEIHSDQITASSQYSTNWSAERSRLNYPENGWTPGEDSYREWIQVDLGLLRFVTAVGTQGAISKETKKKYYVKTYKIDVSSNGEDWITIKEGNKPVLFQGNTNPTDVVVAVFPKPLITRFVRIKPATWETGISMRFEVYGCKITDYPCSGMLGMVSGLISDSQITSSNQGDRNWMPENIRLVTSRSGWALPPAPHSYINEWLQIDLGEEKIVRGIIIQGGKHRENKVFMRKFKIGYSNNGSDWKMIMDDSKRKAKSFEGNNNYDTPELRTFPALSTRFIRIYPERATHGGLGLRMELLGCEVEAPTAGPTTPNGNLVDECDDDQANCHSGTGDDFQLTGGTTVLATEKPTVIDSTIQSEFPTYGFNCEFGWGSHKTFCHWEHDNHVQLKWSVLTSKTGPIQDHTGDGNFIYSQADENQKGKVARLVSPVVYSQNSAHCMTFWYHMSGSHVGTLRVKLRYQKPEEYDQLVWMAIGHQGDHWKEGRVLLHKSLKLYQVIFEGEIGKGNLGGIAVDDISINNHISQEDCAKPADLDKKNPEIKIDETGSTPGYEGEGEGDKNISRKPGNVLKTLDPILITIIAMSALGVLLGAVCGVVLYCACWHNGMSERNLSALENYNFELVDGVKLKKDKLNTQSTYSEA
MPTP block: permeability transition pore inhibition | isolated mouse mitochondria, Ca2+ swelling absorbance, 30 min | inhibition, % at 10 µM | 360,000 compounds, 1.4% hits | AID 602449;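 active means inhibition of 50% or more, scaled per plate between neutral and stimulator controls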
CFTR F508del cor: correctors of CFTR F508del function in bronchial epithelial cells; CFBE cells, YFP halide quenching; stimulated with forskolin plus potentiator P3; % fluorescence drop versus neutral controls; 350,000 compounds, 0.36% hits; activity (quench increase), % at 7.58 µM;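 active means mean added fluorescence quench of at least 8% versus neutral control, with both replicates also reaching 8%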;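 further: cells transiently co-express mutant CFTR-F508del with the halide-sensitive YFP; corrector assay measuring rescue of mutant channel to the surface after 24 h compound exposure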
Rh123 counter: Rhodamine 123 counter-screen of mitochondrial pore hits. shares compounds with MPTP block. isolated mitochondria, membrane potential, Rhodamine 123 fluorescence. inhibition, % at 10 µM. 5,000 compounds, 78% hits. AID 624504; in the data active means inhibition above about 22%
MPTP abs DR: dose response confirmation of mitochondrial permeability transition pore inhibitors | shares compounds with MPTP block | 780 compounds, 58% hits | isolated mitochondria swelling, absorbance | IC50, µM; in the data active means IC50 below about 20 µM
MPTP cs DR: MPTP inhibitor counter-screen activity, dose response; shares compounds with MPTP block; isolated mitochondria counterscreen, fluorescence read-out; IC50, µM; 780 compounds, 49% hits; in the data active means IC50 below about 80 µM
Numbers stand for hits; - = inactive; . = no result given.

SMILES	ATG4B inhibitor	SKN-1 block	CendR NRP1 mod	MPTP block	CFTR F508del cor	Rh123 counter	others
CCN(C[C@H]1N[C@@](Cc2ccccc2)(C(=O)OC)[C@H]2C(=O)N(Cc3ccccc3)C(=O)[C@@H]12)C(=O)Nc1ccc(C)cc1	-	-	-	-	-	.
Cc1csc2ncnc(NCCc3ccccn3)c12	-	-	-	87	-	70
CCn1c(SCc2nc3ccccc3s2)nnc1-c1cccs1	-	-	-	-	.	.
COCC(=O)N1[C@@H](C#N)[C@@H](c2ccc(C3=CCCC3)cc2)[C@@H]1CO	.	.	.	.	-	.
O=C(O)Cc1cn(-c2ccccc2)nc1-c1ccccc1	-	-	-	-	-	.
COc1ccc(Cn2nnnc2C(c2ccc(C)cc2)N2CCN(C3CCCC3)CC2)cc1 (stereo not given)	-	-	-	77.1	.	-	MPTP abs DR=-;MPTP cs DR=-
Cc1cccnc1CN1CCN(C(=O)c2cc(COc3ccc4ncccc4c3)on2)CC1	-	-	-	104	-	102
COc1ccc(NC(=O)c2ccc(-c3ccc(-c4noc(C)n4)cc3C)cc2)cc1N1CCN(C)CC1	-	-	-	80.6	-	-
c1csc(CNc2ncnc3sccc23)c1	-	-	-	90	.	73
C[C@H]1CN([C@@H](C)CO)C(=O)c2cc(NC(=O)C3CC3)ccc2O[C@@H]1CN(C)Cc1ccc(-c2ccccc2)cc1	.	.	.	.	-	.
CN1c2ccc(-c3cccc(F)c3)cc2[C@@H]2[C@@H](CCN2C(=O)c2ccncc2)[C@H]1CO	.	.	.	.	-	.
CCOc1cc(NC(=O)c2ccco2)c(OCC)cc1NC(=O)c1ccco1	-	-	-	-	-	.
Cn1nc(C(=O)OCc2ccc(F)cc2)c2ccccc2c1=O	-	-	-	-	-	.
CO[C@H]1CN(C)C(=O)c2cc(NC(=O)C3CCOCC3)ccc2OC[C@H](C)N(Cc2cccnc2)C[C@@H]1C	.	.	.	.	-	.
COc1cc(O)c2c(c1)oc(=O)c1c3cc(O)c(O)cc3oc21	.	.	.	.	-	.
Cc1sc2ncnc(NCC3COc4ccccc4O3)c2c1C (stereo not given)	-	-	-	100	.	95
C[C@H](CO)N1C[C@H](C)[C@H](CN(C)CC2CCOCC2)Oc2ncc(-c3cncnc3)cc2C1=O	.	.	.	.	-	.
c1ccc(CCNc2ncnc3sccc23)nc1	-	-	-	61	-	-	MPTP abs DR=-;MPTP cs DR=52
COc1cc(C(=O)O)ccc1OCc1c(C)noc1C	-	-	-	-	.	.
CCOC(=O)c1cnn(-c2sc(C(=O)OCC)c(C)c2C(=O)OCC)c1N	-	-	-	88.0	-	73.6
Cc1sc2ncnc(NCC(C)(C)N3CCOCC3)c2c1C	-	-	-	80	.	84
Cc1ccc(OCCCCn2ccnc2C)c(C)c1	-	-	-	61	-	27
CCS(=O)(=O)Nc1ccc2c(c1)C(=O)N(C)[C@H]1CC[C@@H](CC(=O)NC)O[C@H]1CO2	.	.	.	.	-	.
CCCNC(=O)Nc1ccc2c(c1)OC[C@@H](C)N(C(C)=O)C[C@@H](C)[C@@H](OC)CN(C)C2=O	.	.	.	.	-	.
O=C(C[C@H]1C[C@H]2c3cc(NC(=O)C4CCC4)ccc3O[C@H]2[C@@H](CO)O1)NCc1ccccc1F	.	.	.	.	-	.
SMILES	ATG4B inhibitor	SKN-1 block	CendR NRP1 mod	MPTP block	CFTR F508del cor	Rh123 counter	others
O=C(Nc1ccccc1)Nc1cccc2ccccc12	-	-	-	71	-	75
CN(C)S(=O)(=O)c1ccc(C(=O)OCC(=O)NCc2ccccc2)cc1	-	-	-	-	-	.
O=C1CCCN2N=C(SCC(=O)Nc3cccc(F)c3)SC2=N1	-	-	-	50.1	-	-	MPTP abs DR=-;MPTP cs DR=38.4
O=S(=O)(c1cc(F)ccc1F)N1CCN(c2ncnc3ccccc23)CC1	-	-	-	95	-	92
CN(C)S(=O)(=O)c1cccc(CSCc2cccc(S(=O)(=O)N(C)C)c2)c1	-	-	-	79	-	88
O=C(CSc1nnc(-c2cccnc2)s1)Nc1ccnc2ccccc12	-	-	-	103.8	.	73.4
Cc1oc(S(=O)(=O)N2CCCCC2)cc1NC(=O)Nc1ccc(Cl)cc1	-	-	-	83.7	-	78.5
Cc1noc(-c2ccccc2)c1NC(=O)Nc1ccc(Cl)cc1	-	-	-	84.0	-	97.2
Clc1c(Cl)c(Cl)c2n[nH]nc2c1Cl	-	-	-	71.8	-	76.8
COc1cc(C2Nc3cccc4cccc(c34)N2)ccc1O	-	-	-	-	-	.
COc1cc(CNCCO)cc(Cl)c1OCc1ccccc1Cl	-	-	-	80.0	-	-	MPTP abs DR=5.51;MPTP cs DR=-
COc1ccc(CN(C)C[C@@H]2Oc3ccc(NC(=O)NC(C)C)cc3C(=O)N([C@@H](C)CO)C[C@@H]2C)cc1	.	.	.	.	-	.
O=[N+]([O-])c1cc(S(=O)(=O)N2CCOCC2)ccc1OCc1cccc(Cl)c1	-	-	-	-	-	.
CC(=O)c1cccc(Nc2nc(-c3cccc([N+](=O)[O-])c3)cs2)c1	-	-	-	94	.	76
N=c1n(CC(=O)c2ccc([N+](=O)[O-])cc2)c2ccccc2n1Cc1ccc(Cl)cc1	-	-	-	88.1	.	-
Cc1cccc(-n2nc(C(=O)c3ccco3)cc(-c3nc4ccccc4[nH]3)c2=N)c1	-	-	-	-	.	.
CN(C)C(=O)C[C@H]1CC[C@H]2[C@@H](COC[C@@H](O)CN2C(=O)C2CC2)O1	.	.	.	.	-	.
O=C(C[C@H]1C[C@@H]2c3cc(NC(=O)NC4CCCC4)ccc3O[C@@H]2[C@H](CO)O1)NCc1cccc(F)c1	.	.	.	.	-	.
COc1ccc(NS(=O)(=O)c2ccc3[nH]c(=O)[nH]c3c2)cc1	-	-	-	-	-	.
OC(c1ccc(F)cc1)c1nc(-c2ccncc2)cs1 (stereo not given)	.	-	-	64.7	-	57.5
Cc1ncc(CO)c(/C=N/NC(=S)Nc2cccc(Cl)c2)c1O	-	-	-	78.4	.	79.2
NS(=O)(=O)c1cccc(NC(=O)COC(=O)Cc2n[nH]c(=O)c3ccccc23)c1	-	-	-	-	-	.
CCCNC(=O)C[C@H]1C[C@H]2c3cc(NC(=O)C4CCC4)ccc3O[C@H]2[C@@H](CO)O1	.	.	.	.	-	.
CCCN1CCN(C(=S)Nc2ccc([N+](=O)[O-])cc2)CC1	-	-	-	59.9	.	66.2
C[C@@H]1CN([C@H](C)CO)C(=O)c2cc(NC(=O)Nc3ccccc3)ccc2O[C@@H](C)CCCCO[C@H]1CN(C)Cc1ccncc1	.	.	.	.	-	.
O=C(Nc1ccccc1)Nc1nnc(-c2cccs2)s1	-	-	-	-	.	.
